According to PubChem BioAssay (NCATS):
Activity calls are given as the source filed them. The call rests on the fitted dose curve; in most records, active means well fitted curve in the direction sought with a large enough effect; inconclusive means small, poorly fitted or top-dose-only effect, or another doubt; inactive means no such curve, though single readings can be large; an effect the other way counts as inactive or inconclusive.

How the values were obtained:
[1] = biological target: Alpha-galactosidase (Coffea arabica) (UniProt Q42656); assay: Counterscreen for Glucocerebrosidase Inhibitors: qHTS Assay for Coffee Bean alpha-Galactosidase at pH 4.5 (AID 957); further: series mostly up to about 77 µM
Sequence of Alpha-galactosidase (Coffea arabica) (Q42656 whole entry, looked up): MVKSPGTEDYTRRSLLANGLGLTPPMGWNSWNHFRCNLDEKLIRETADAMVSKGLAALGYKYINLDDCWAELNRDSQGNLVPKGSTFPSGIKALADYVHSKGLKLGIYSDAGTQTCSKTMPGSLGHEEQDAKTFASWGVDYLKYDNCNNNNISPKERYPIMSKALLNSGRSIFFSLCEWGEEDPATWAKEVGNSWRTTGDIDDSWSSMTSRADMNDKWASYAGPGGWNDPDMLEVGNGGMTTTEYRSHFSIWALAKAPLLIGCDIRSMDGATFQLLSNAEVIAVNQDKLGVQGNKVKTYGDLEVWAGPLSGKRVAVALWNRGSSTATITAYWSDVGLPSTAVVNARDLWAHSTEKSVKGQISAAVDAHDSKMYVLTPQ
How it was run: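 Enzyme is added first (2 nM final), then compounds titrated from 0.7 nM to 77 uM, then 80 uM 4-methylumbelliferyl alpha-D-galactopyranoside; after 20 min at room temperature a pH 10 NaOH/glycine stop precedes fluorescence reading at 365/440 nm.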

[2] = biological target: Alpha-galactosidase (Coffea arabica) (UniProt Q42656); assay: Counterscreen for Glucocerebrosidase Inhibitors: qHTS Assay for Coffee Bean alpha-Galactosidase at pH 5.9 (AID 998)
How it was run: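 Fluorogenic 4-MU substrate hydrolysis, 80 uM substrate and 2 nM coffee bean alpha-galactosidase, pH 5.9 citrate buffer, 20 min at room temperature, then NaOH/glycine stop. Titration 0.7 nM–77 uM, normalized to no-enzyme and enzyme controls, AC50 via Hill equation.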

| SMILES | outcome [1] | outcome [2] |
| --- | --- | --- |
| CC(C)[C@H]1C(=O)C(C(N)=O)=C(O)[C@]2(O)C(=O)C3=C(O)c4c(O)ccc(N(C)C)c4C[C@H]3C[C@@H]12 | inactive | inactive |
| CSc1ccc2c(c1)N(CC[C@H]1CCCCN1C)c1ccccc1S2 | inactive | inactive |
| Nc1ncnc2c1ncn2[C@@H]1CCCO1 | inactive | inactive |
| Oc1ccc(/C=C\c2cc(O)cc(O)c2)cc1 | inactive | inactive |
| O=C1CC[C@H](N2C(=O)c3ccccc3C2=O)C(=O)N1 | inactive | inactive |
| CCNC(=O)[C@@H]1O[C@@H](n2cnc3c(N)nc(NCCc4ccc(CCC(=O)O)cc4)nc32)[C@H](O)[C@@H]1O | inactive | inactive |
| CC#CCOC(=O)c1c(C)nc2sc3c(c2c1N)CC[C@@H](O)C3 | inactive | inactive |
| C[C@@H](C[N+](C)(C)C)OC(N)=O | inactive | inactive |
| S=C(Nc1ccccc1)Nc1nccs1 | inactive | inactive |
| C[C@H](Oc1ccc(Oc2cnc3ccc(Cl)cc3n2)cc1)C(=O)O | inactive | inactive |
| COc1cccc(OC)c1OCCNC[C@@H]1CSc2ccccc2O1 | inactive | inactive |
| CCCCC[C@H](O)c1cccc(OCc2ccc3ccccc3n2)c1 | inactive | inactive |
| O=S(=O)(NCCNC/C=C\c1ccc(Br)cc1)c1cccc2cnccc12 | inactive | inactive |
| C[C@H](N)C1CCC(C(=O)Nc2ccncc2)CC1 (stereo not given in full) | inactive | inactive |
| C[C@@H]1CNCCN1S(=O)(=O)c1cccc2cnccc12 | inactive | inactive |
| CCCCC[C@H](CC(=O)NO)C(=O)N[C@@H](C(=O)N1CCC[C@H]1CO)C(C)C | inactive | inactive |
| CC[C@]1(C)CC(=O)NC1=O | inactive | inactive |
| NC(=S)NCCC[C@@H](N)C(=O)O | inactive | inactive |
| C[C@]1(C2CCCC2)Cc2cc(OCC(=O)O)c(Cl)c(Cl)c2C1=O | inactive | inactive |
| C[C@@H](C(=O)O)c1ccc(C[C@@H]2CCCC2=O)cc1 | inactive | inactive |

| SMILES | outcome [1] | outcome [2] |
| --- | --- | --- |
| CN(C)C(=O)/N=N\C(=O)N(C)C | inactive | inactive |
| CNC(=O)[C@@H]1O[C@@H](n2cnc3c(NCc4cccc(I)c4)ncnc32)[C@H](O)[C@@H]1O | inactive | inactive |
| CNC(=O)[C@@H]1O[C@@H](n2cnc3c(NCc4ccc(N)cc4)ncnc32)[C@@H](O)[C@H]1O | inactive | inactive |
| CN1C[C@@H](C(=O)N[C@]2(C)O[C@]3(O)[C@H]4CCCN4C(=O)[C@H](Cc4ccccc4)N3C2=O)C[C@H]2c3cccc4[nH]cc(c34)C[C@@H]21 | inactive | inactive |
| C[C@@H]1CCN=C(N)S1 | inactive | inactive |
| Cc1ccc(OC[C@H](O)[C@H](C)NC(C)C)c2c1CCC2 | inactive | inactive |
| CN(C)CCO[C@](C)(c1ccccc1)c1ccccn1 | inactive | inactive |
| N#C[C@@H](Cc1ccc(O)c(O)c1)C(=O)N1CCc2ccccc21 | inactive | inactive |
| COc1ccccc1N1CCN(C[C@@H](O)COc2cccc3ccccc23)CC1 | inactive | inactive |
| Fc1ccc(C(c2ccc(F)cc2)N2CCN(C/C=C\c3ccccc3)CC2)cc1 | inactive | inactive |
| N[C@H](C(=O)N[C@@H]1C(=O)N2C(C(=O)O)=C(Cl)CS[C@@H]12)c1ccccc1 | inactive | inactive |
| NC(N)=N[C@H](CCC(=O)O)C(=O)O | inactive | inactive |
| CN1C(=O)CC[C@@H]1c1cccnc1 | inactive | inactive |
| CCN1CCC[C@@H]1CNC(=O)c1c(O)c(Cl)cc(Cl)c1OC | inactive | inactive |
| COc1cc([C@H](O)CO)ccc1O | inactive | inactive |
| C[C@@H](COc1ccc(/C=C\c2ccccc2)cc1)[N+](C)(C)C | inactive | inactive |
| N.N.N.N.N.N.N.N.N.N.N.N.N.N.O.O.[Ru].[Ru].[Ru] | inactive | inactive |
| C[C@@H]1C(=O)N(C)C(=O)c2nc[nH]c21 | inactive | inactive |
| C=CCN1CCc2c(cc(O)c(O)c2Cl)[C@H](c2ccccc2)C1 | inactive | inactive |
| CCCCCCCCCCCCCCC/C=C\[C@H](O)[C@@H](NC(=O)CCCCCCCCCCCCC)OC (tested in a mixture with another compound) | inactive | inactive |

| SMILES | outcome [1] | outcome [2] |
| --- | --- | --- |
| C[C@@](N)(C(=O)O)c1ccc(C(=O)O)cc1 | inactive | inactive |
| CN(C)CC[C@H](c1ccc(Br)cc1)c1ccccn1 | inactive | inactive |
| CC(C)COC[C@H](CN(Cc1ccccc1)c1ccccc1)N1CCCC1 | inactive | inactive |
| CNCC[C@H](Oc1ccccc1C)c1ccccc1 | inactive | inactive |
| NS(=O)(=O)c1cc2c(cc1Cl)N[C@@H]([C@@H]1C[C@@H]3C=C[C@H]1C3)NS2(=O)=O | inactive | inactive |
| OC[C@@H]1O[C@@H](n2cnc3c(Nc4ccccc4)ncnc32)[C@@H](O)[C@H]1O | inactive | inactive |
| CN1[C@@H]2CC[C@H]1CC(OC(=O)[C@@H](CO)c1ccccc1)C2 (stereo not given in full) | inactive | inactive |
| CCCN1C[C@@H](CSC)C[C@H]2c3cccc4[nH]cc(c34)C[C@@H]21 | inactive | inactive |
| CC[C@H](NC(C)C)[C@H](O)c1ccc(O)c(O)c1 | inactive | inactive |
| O=C(O)CC[C@@H](NC(=O)c1ccccc1C(=O)O)C(=O)O | inactive | inactive |
| CC[C@]1(O)C[C@H]2CN(CCc3c([nH]c4ccccc34)[C@](C(=O)OC)(c3cc4c(cc3OC)N(C=O)[C@H]3[C@@](O)(C(=O)OC)[C@H](OC(C)=O)[C@@]5(CC)C=CCN6CC[C@]43[C@H]65)C2)C1 | inactive | inactive |
| Cc1ccccc1CNc1ncnc2c1ncn2[C@@H]1O[C@@H](CO)[C@H](O)[C@@H]1O | inactive | inactive |
| C[C@H](N=C(NC#N)Nc1ccncc1)C(C)(C)C | inactive | inactive |
| CN1[C@@H]2CC(OC(=O)[C@@H](CO)c3ccccc3)C[C@H]1[C@H]1O[C@H]12 (stereo not given in full) | inactive | inactive |
| CSC(N)=NCCC[C@@H](N)C(=O)O | inactive | inactive |
| O=C(NC[C@H]1CCCCN1)c1cc(OCC(F)(F)F)ccc1OCC(F)(F)F | inactive | inactive |
| O=C(O)[C@H]1CN(CCCP(=O)(O)O)CCN1 | inactive | inactive |
| CC(C)(C)c1ccc(S(=O)(=O)/C=C\C#N)cc1 | inactive | inactive |
| C=C1C(=O)O[C@@H]2[C@@H]1CC/C(C)=C\CC[C@@]1(C)O[C@H]21 | inactive | inactive |
| Cc1cccc(C)c1OC[C@@H](N)C(C)C | inactive | inactive |
